Only some compounds are listed: those with a hit (about 8% of all), similar ones and a draw of the others.
HT1080 IDH1KD tx = HT-1080 IDH1 knockdown cell toxicity (counter line); HT-1080 IDH1 knockdown viability, ATP luminescence, 48 h; Potency, µM (highest dose often 46.1 µM), for the others: at the top dose activity, negative = toxicity, usual class: cytotoxic; hit rate 2% among 360,000; AID 686971;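 further: 0% = DMSO wells and -100% = cell-free medium wells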
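Knockdown cells (IDH1KD HT-1080) received compounds 2 h after plating at 750 cells/well and were kept 48 h at 37 °C in 5% FBS RPMI. A CellTiter-Glo luminescence read gave % activity for curve fitting.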
HT1080NT lethal = kills 2HG-producing HT-1080-NT fibrosarcoma cells | HT-1080-NT fibrosarcoma viability, CellTiter-Glo ATP luminescence, 48 h | Potency, µM (doses to about 46.1 µM), inactives show top-dose activity, negative = less viability, actives largely listed as cytotoxic | hit rate 1.6% among 360,000 | AID 686970;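 further: NT is the 2HG producing partner of a matched IDH1 knockdown line; 0% = DMSO-treated cells and -100% = media-only wells without cells; nearly all actives have a fitted effect of over 55% in size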
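Viability of the 2HG-overproducing fibrosarcoma line after 48 hours of compound exposure at 37 degrees C was determined by luminescence with CellTiter-Glo, and concentration-effect curves were then fitted and categorized.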
KB-3-1 tox = kills parental KB-3-1 adenocarcinoma cells. KB-3-1 viability, CellTiter-Glo ATP luminescence, 72 h. Potency, µM (highest dose often 46.1 µM), actives largely listed as cytotoxic. hit rate 1.4% among 400,000. AID 1347075; further: on the % scale 0 is the no-effect control and ±100 the full control effect; nearly all actives have a fitted effect of over 60% in size
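Screening of KB-3-1 cells (DMEM, 10% FBS, phenol-red free) ran from lowest to highest compound concentration; after 72 h at 37 °C viability was read luminescently and curves fitted.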
MCF10A rerep = DNA re-replication induction in MCF 10a cells. MCF 10A DNA re-replication, Hoechst nuclear intensity, 48 h. Potency, µM (titrated, usually from 46.1 µM), for inactives: at the highest dose activity, positive = re-replication, actives largely listed as activators. hit rate 2.9% among 350,000. AID 624296; further: % of control where 0% means no effect; nearly all actives have a fitted effect of over 50% in size
KB-V1 MDR tox = KB-V1 MDR subline cytotoxicity | KB-V1 MDR cells viability, CellTiter-Glo, 72 h | Potency, µM (doses to about 46.1 µM), usual class: cytotoxic | hit rate 3.4% among 400,000; further: on the % scale 0 is the no-effect control and ±100 the full control effect; nearly all actives have a fitted effect of over 60% in size
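Drug-selected KB-V1 cells, grown in DMEM lacking phenol red with 10% FBS, receive compound titrations; after three days at 37 degrees C, surviving cell ATP is quantified by CellTiter-Glo luminescence and responses normalized and curve-fitted.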
SW480 rerep = DNA re-replication induction in SW480 cells; SW480 DNA re-replication, Hoechst DNA content imaging, 48 h; hit rate 1.8% among 340,000; AID 624297; Potency, µM (highest dose often 46.1 µM), without a hit: at the top dose re-replication activation, actives largely listed as activators; further: % of control where 0% means no effect; nearly all actives have a fitted effect of over 55% in size
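Per well, 250 cells were exposed to pinned compound for 48 hr. Nuclear DNA was visualised with Hoechst (40 min, 37 C) and total object intensity recorded by fluorescence scanning.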
The depositor's hits bear a star; [ ] = remark or other dose. The call rests on the fitted dose curve; in most records, active means well fitted curve in the direction sought with a large enough effect; inconclusive means small, poorly fitted or top-dose-only effect, or another doubt; inactive means no such curve, though single readings can be large; an effect the other way counts as inactive or inconclusive. Potency means the concentration at half of the fitted maximal effect.

Results for O=[N+]([O-])c1c(Cl)c(Cl)c(Cl)c(Cl)c1Cl ?
KB-3-1 tox: inactive; MCF10A rerep: 0%; KB-V1 MDR tox: inactive; SW480 rerep: -3%

How did CCOC(=O)c1c(-n2c(C)cc(/C=C3/C(=O)NC(=O)N(CC)C3=O)c2C)sc2c1CCCC2 do in these assays?
HT1080 IDH1KD tx: 6%; HT1080NT lethal: -1%; KB-3-1 tox: inactive; MCF10A rerep: 10%; KB-V1 MDR tox: inconclusive; SW480 rerep: 4%

How did CCCS(=O)(=O)NC(=O)C1(C)CCCN(C(=O)c2ccccc2OC)C1 (stereo unspecified) do in these assays?
HT1080 IDH1KD tx: 23%; HT1080NT lethal: inconclusive; KB-3-1 tox: inactive; KB-V1 MDR tox: inactive

How did CCCCn1c(O)c(C(CC)=NCc2cc(OC)cc(OC)c2)c(=O)[nH]c1=O do in these assays?
HT1080 IDH1KD tx: -25%; HT1080NT lethal: -4%; KB-3-1 tox: inactive; MCF10A rerep: 24%; KB-V1 MDR tox: 3.7µM*; SW480 rerep: -5%

What do the screens show for `Cc1nc(C)n(CC(O)COc2ccc3cc(Br)ccc3c2)n1` (stereo unspecified)?
HT1080 IDH1KD tx: inconclusive; HT1080NT lethal: -6%; KB-3-1 tox: inactive; MCF10A rerep: 13%; KB-V1 MDR tox: inactive; SW480 rerep: 3%

How did O=C(Nc1ccccc1C(F)(F)F)c1cccn(Cc2ccccc2)c1=O do in these assays?
KB-3-1 tox: inactive; KB-V1 MDR tox: inactive

How did CCOC(=O)[C@]12Cc3cc(C)ccc3[C@H]1N(C1CCCCC1)C(=O)c1cc(OC)ccc12 do in these assays?
HT1080 IDH1KD tx: 3.3µM*; HT1080NT lethal: 2.9µM*; KB-3-1 tox: 3.3µM*; KB-V1 MDR tox: 4.1µM*

What do the screens show for `NCC(O)c1cccc(O)c1` (stereo unspecified)?
MCF10A rerep: -3%; SW480 rerep: -4%

Results for C[C@]12CC[C@@H]3c4ccc(O)cc4C(=O)C[C@H]3[C@@H]1CC[C@@H]2O ?
HT1080 IDH1KD tx: 2%; HT1080NT lethal: 9%; KB-3-1 tox: inactive; MCF10A rerep: -6%; KB-V1 MDR tox: inconclusive; SW480 rerep: -38%

What do the screens show for `CC(=O)Oc1ccc2c3c1OC1[C@@H](OC(C)=O)C=C[C@H]4[C@H](C2)N(C)CC[C@]314` (stereo partly specified)?
MCF10A rerep: 3%; SW480 rerep: -2%

Results for On1ccccc1=S ?
HT1080 IDH1KD tx: 0.33µM*; HT1080NT lethal: 0.041µM*; KB-3-1 tox: inactive; MCF10A rerep: 6.5µM*; KB-V1 MDR tox: inconclusive; SW480 rerep: 10%

What do the screens show for `CCOc1ccc(NC(=O)C2C(C(=O)O)C3(Cl)C(Cl)=C(Cl)C2(Cl)C3(Cl)Cl)cc1` (stereo unspecified)?
HT1080 IDH1KD tx: -2%; HT1080NT lethal: -25%; KB-3-1 tox: inactive; MCF10A rerep: inconclusive; KB-V1 MDR tox: inactive; SW480 rerep: -19%

Results for COc1ccc(C=C2C(=O)NC(=S)NC2=O)cc1OC ?
HT1080 IDH1KD tx: 19%; HT1080NT lethal: 10%; KB-3-1 tox: inactive; MCF10A rerep: -2%; KB-V1 MDR tox: inactive; SW480 rerep: 1%

Results for CN1CCC(N(C)c2nc(-c3ccccc3)nc3ccccc23)CC1 ?
HT1080 IDH1KD tx: -2%[9.24 µM]; HT1080NT lethal: 16µM*; KB-3-1 tox: inactive; MCF10A rerep: -6%; KB-V1 MDR tox: inactive; SW480 rerep: 2%

How did CN(C)C(=O)Oc1ccc(-c2cn3cc(C(F)(F)F)ccc3n2)cc1 do in these assays?
HT1080 IDH1KD tx: 23%; HT1080NT lethal: 3%; KB-3-1 tox: inactive; MCF10A rerep: 11%; KB-V1 MDR tox: inactive; SW480 rerep: inconclusive

Results for CC12CCC3c4ccc(OC(=O)N(CCCl)CCCl)cc4CCC3C1CCC2O (stereo unspecified) ?
HT1080 IDH1KD tx: inconclusive; HT1080NT lethal: inconclusive; KB-3-1 tox: inconclusive; MCF10A rerep: 21µM*; KB-V1 MDR tox: 5.8µM*; SW480 rerep: inconclusive

How did CC1=C(N2CC2)C(=O)C(CO)=C(N2CC2)C1=O do in these assays?
HT1080 IDH1KD tx: 0.0058µM*; HT1080NT lethal: inconclusive; KB-3-1 tox: 0.46µM*; MCF10A rerep: inconclusive; KB-V1 MDR tox: 0.26µM*; SW480 rerep: inconclusive

Results for CN1C(=O)C(=Cc2ccccc2OCc2ccccc2Cl)C(=O)N(C)C1=O ?
HT1080 IDH1KD tx: 16µM*; HT1080NT lethal: 16µM*; KB-3-1 tox: inconclusive; MCF10A rerep: inconclusive; KB-V1 MDR tox: inactive; SW480 rerep: inconclusive

How did CCCCn1nnnc1C(CCc1ccccc1)N1CCC(n2c(=O)[nH]c3ccccc32)CC1 (stereo unspecified) do in these assays?
HT1080 IDH1KD tx: inconclusive; HT1080NT lethal: inconclusive; KB-3-1 tox: inconclusive; KB-V1 MDR tox: 4.1µM*

What do the screens show for `CCOC(=O)c1ncn2c1CN(C)C(=O)c1cc(F)ccc1-2`?
HT1080 IDH1KD tx: inconclusive; HT1080NT lethal: 0%; KB-3-1 tox: inactive; MCF10A rerep: 3%; KB-V1 MDR tox: inactive; SW480 rerep: -33%

Results for CC12CC[C@H]3[C@@H](CCC4(O)C[C@H](O)CCC34/C=N/NC(=O)c3ccccc3O)C1(O)CCC2C1=CC(=O)OC1 (stereo partly specified) ?
HT1080 IDH1KD tx: 18µM*; HT1080NT lethal: inconclusive; KB-3-1 tox: inconclusive; MCF10A rerep: inconclusive; KB-V1 MDR tox: inconclusive; SW480 rerep: inconclusive

How did C[C@H]1CN([C@@H](C)CO)C(=O)c2cc(NC(=O)Nc3cccc4ccccc34)ccc2O[C@@H]1CN(C)Cc1ccc(-c2ccccc2)cc1 do in these assays?
HT1080 IDH1KD tx: -1%; HT1080NT lethal: -30%; KB-3-1 tox: inactive; MCF10A rerep: -28%; KB-V1 MDR tox: inconclusive; SW480 rerep: 57%

How did O=c1c2ccccc2nc(N2CCCC2)n1-c1ccc(Cl)cc1 do in these assays?
HT1080 IDH1KD tx: -1%; HT1080NT lethal: -17%; KB-3-1 tox: inconclusive; MCF10A rerep: inconclusive; KB-V1 MDR tox: 23µM*; SW480 rerep: 2%

What do the screens show for `O=c1[nH]c(=O)n(Cc2ccccc2Cl)c(O)c1/C=C1/C=CC=N1`?
HT1080 IDH1KD tx: 5.8µM*; HT1080NT lethal: 4.1µM*; KB-3-1 tox: 23µM*; MCF10A rerep: 6.5µM*; KB-V1 MDR tox: inactive; SW480 rerep: 15µM*

How did O=C(O)CCCCC1SCC2NC(=O)NC21 (stereo unspecified) do in these assays?
HT1080 IDH1KD tx: 1%; HT1080NT lethal: -11%; KB-3-1 tox: inactive; MCF10A rerep: 19%; KB-V1 MDR tox: inactive; SW480 rerep: -88%

How did CC(=O)NCC(N)C(=O)c1ccc(Cl)c(Cl)c1 (stereo unspecified) do in these assays?
HT1080 IDH1KD tx: -13%; HT1080NT lethal: inconclusive

How did Cc1cc(O)c2c(c1)C(=O)C13C(=C2O)C(=O)[C@H]2[C@@H](O)[C@@H]1[C@H]1[C@H](O)[C@@H]3C(=O)C3=C(O)c4c(O)cc(C)cc4C(=O)C312 (stereo partly specified) do in these assays?
HT1080 IDH1KD tx: 5.2µM*; HT1080NT lethal: 0.58µM*; KB-3-1 tox: 9.2µM*; MCF10A rerep: -40%; KB-V1 MDR tox: inactive; SW480 rerep: -11%
